# Data: PubChem BioAssay (NCI)
# This is part of a sample that, as a whole, favours compounds with a hit. Of some 79,000 tested, about 15% had one in any assay. A number with no mark means an inactive call. Active and inactive are the calls of the source. Rule as the data show it: active = growth inhibition above about 70%; inactive = the rest.
# Experiments:
# [1] = NCI Yeast Anticancer Drug Screen. Data for the rad50 strain (AID 155);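 also: 0% = growth of vehicle-only cultures of the same strain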; conditions: S. cerevisiae rad50 strain growth inhibition; at 50.0 µM; active compounds read high
# Method in brief: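 Genetically altered yeast (DNA repair pathway); compound treatment; growth inhibition vs vehicle ctrl.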
# [2] = NCI Yeast Anticancer Drug Screen. Data for the mec2-1 strain (AID 157); conditions: S. cerevisiae mec2-1 strain, at 50.0 µM, active compounds read high
# Method in brief: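 Readout is yeast growth inhibition, normalised to vehicle-treated controls, in the mec2-1 strain exposed to compound.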
# [3] = NCI Yeast Anticancer Drug Screen. Data for the sgs1 mgt1 strain (AID 161);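 also: 0% = growth of cultures given vehicle only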; conditions: S. cerevisiae sgs1 mgt1 strain, at 50.0 µM, active compounds read high
# Method in brief: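 This yeast growth screen uses a strain with defined DNA-repair lesions; compound-treated growth is compared with vehicle-treated growth.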
# [4] = NCI Yeast Anticancer Drug Screen. Data for the cln2 rad14 strain (AID 165);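 also: 0% = growth equal to vehicle treated cultures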; conditions: S. cerevisiae cln2 rad14 strain, at 50.0 µM, active compounds read high
# Method in brief: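 Relative to vehicle controls, growth inhibition of compound-treated cln2 rad14 yeast was recorded.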
# [5] = NCI Yeast Anticancer Drug Screen. Data for the bub3 strain (AID 167); conditions: S. cerevisiae bub3 mutant strain, at 50.0 µM, active compounds read high
# Method in brief: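 Yeast carrying a defined mutation is treated with each compound, and growth is compared with that of vehicle-exposed cells to give inhibition.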
# [6] = NCI Yeast Anticancer Drug Screen. Data for the mlh1 rad18 strain (AID 175); conditions: S. cerevisiae mlh1 rad18 strain growth inhibition; at 50.0 µM; active compounds read high
# Method in brief: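 Test agents were incubated with a yeast strain of defined genotype (DNA damage repair defect). Inhibition of growth was derived by comparison with vehicle-exposed cultures.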
SMILES,growth inhibition [1],growth inhibition [2],growth inhibition [3],growth inhibition [4],growth inhibition [5],growth inhibition [6]
CCCCC1C(=O)N(c2ccc(S(=O)(=O)Nc3ccccn3)cc2)N(c2ccc(O)c(C(=O)O)c2)C1=O (stereo unspecified),21.8%,23.7%,6.7%,23.2%,,
CCCCCCCCCCCCCCCC(C)(C)O,-29%,-27.6%,,,,
COc1cc(/C=C2\CN(C)C(=O)C2=O)ccc1O,-11.7%,,,,,
CCCCCCCCCCCCOc1ccc(C)cc1,5.45%,-25%,,,,
Cc1cc(CSC(=N)N)c(C)cc1CSC(=N)N,-12.1%,-39.6%,,,,
COc1c(O)ccc(C2=Cc3ccc(O)cc3OC2)c1OC,80.2% (active),91.5% (active),88.2% (active),88.3% (active),88.7% (active),
C/C=C(/C)N(C(C)=O)N(C(C)=O)c1ccc([N+](=O)[O-])cc1[N+](=O)[O-],5.75%,-18.2%,,,,
C[C@@H]1C[C@@H]2OC(=O)[C@]3(C)[C@H]2[C@@H](OC3(C)O)[C@]2(C)C(=O)C=C[C@@H]12 (stereo partly specified),-27.6%,-45.6%,-40.4%,-12.7%,-48.6%,
COc1cc([C@H]2OC[C@@H]3C(c4cc(OC)c5c(c4)OCO5)OC[C@H]23)cc(OC)c1OC (stereo partly specified),-8.65%,-34.6%,-26.9%,21%,-1.35%,-53.1%
COc1ccc(/C=C2/NC(=S)N=C2Cl)cc1,-6.9%,-21.8%,4.3%,-0.45%,18.1%,-29%
COc1cc2c(c3c1c(=O)c1ccccc1n3C)C=C([N+](=O)[O-])C(C)(C)O2,1.4%,-32.8%,16.6%,6.95%,-39.5%,-25.3%
CNC(=S)/C(=N\Nc1nc[nH]c1C(N)=O)C(N)=S,-3.7%,7.85%,38.5%,-0.8%,15.1%,21.1%
Cc1cc(N(CCC#N)CCC#N)ccc1/C=N/NC(=O)c1cc(Cl)ccc1O,-1.8%,-18.3%,-40.8%,-9.2%,-23.7%,-32%
C[C@@H]1C[C@](O)([C@@H](C)Cl)C(=O)O[C@@H]2CCN3CC=C(COC(=O)[C@]1(C)O)[C@H]23,-14.2%,-16.1%,-7.95%,-11.1%,5.7%,-30.6%
COc1ccc2nc(NC(=O)/C(C#N)=C/c3ccccc3)sc2c1,5.9%,-24.9%,44.6%,-3.3%,-8.95%,-5.7%
c1ccc(N(c2ccccc2)c2ccccc2)cc1,5%,-14.7%,1.9%,7.1%,-10.4%,4.05%
C=C(CCC(C(=O)O)C1CCC2(C)C3=C(CCC12C)C1(C)CCC(O)C(C)(C)C1CC3)C(C)C (stereo unspecified),-4%,-29.5%,-0.75%,2.15%,-23.6%,-8.25%
C=CCNC1=C2C[C@@H](C)C[C@@H](OC)[C@@H](OC(=O)CCCN)[C@H](C)/C=C(\C)[C@@H](OC(N)=O)[C@H](OC)/C=C\C=C(/C)C(=O)NC(=CC1=O)C2=O,-5.15%,-0.55%,14.2%,13.2%,20.6%,4.6%
CC(=N/N=C/c1ccccn1)/C(C)=N/N=C(C)/C(C)=N/N=C(C)/C(C)=N/N=C(C)/C(C)=N\N=C\c1ccccn1,24.1%,21.9%,4.05%,16.7%,8.15%,-21.6%
C=C1C2CCC3C4(C)CCCC(C)(C(=O)O)C4CCC3(C2)C1OC(=O)/C(C)=C/C (stereo unspecified),22.4%,4.85%,-7.05%,25.1%,0.75%,-59.4%
N#Cc1n[nH]n(-c2ccccc2)c1=O,-26.3%,-10.8%,17.3%,-11.7%,-21%,-13.7%

SMILES,growth inhibition [1],growth inhibition [2],growth inhibition [3],growth inhibition [4],growth inhibition [5],growth inhibition [6]
O=C(O)CCCC(=O)Nn1c(Cc2ccc(Cl)cc2)n[nH]c1=O,7.75%,-13.1%,34.5%,-6.3%,-7.15%,-1.85%
CNC(=O)c1cccnc1,-5.35%,-26%,-20.6%,6.7%,-12.2%,-8.35%
Cc1ccc2c(/C=C/c3ccc(N(C)C)cc3)ccc(C(C)C)cc1-2,-5.4%,-41.3%,19.1%,1.75%,-22.2%,-53.2%
COc1ccc(-c2coc3c4c(ccc3c2=O)OCO4)cc1OC,3.6%,-13.4%,0.45%,7.2%,-8.45%,-30.8%
COC(=O)C(C(=O)C(=O)Nc1c(C)cccc1C(C)(C)C)c1nc2ccc(Cl)cc2[nH]c1=O (stereo unspecified),-7.9%,-26.9%,-2.25%,16.9%,-3.5%,12.7%
COC(=O)C(Cc1nc2ccccc2[nH]c1=O)C(=O)C(=O)Nc1cc(C(F)(F)F)ccc1Cl (stereo unspecified),5.3%,-18.5%,19.4%,4.65%,2.4%,11.4%
Clc1ccc(C2C3COc4ccccc4C3=NN2c2ccccc2)cc1 (stereo unspecified),-26.1%,-29.9%,-14.8%,0.5%,-29.5%,-13.3%
O=C1NC(N/N=C\c2ccccc2)=N/C1=C/c1ccc(Cl)cc1,22.6%,0.75%,11.7%,17.8%,16.7%,-1.85%
N=C1N=C(N)CS1,2.6%,-10%,3.8%,12.4%,25.9%,3.85%
CCCCCCCCCCCCC/C=C/[C@H]1[C@@H](C(=O)OC)N1S(=O)c1ccc(C)cc1 (stereo partly specified),-15.1%,-27.6%,1.25%,-13.1%,-10.5%,-43.5%
COc1cc2oc3c(c(=O)c2c(O)c1/C=C/C(C)C)CCC(C)(C)Oc1cc(O)ccc1-3,22.6%,11.1%,49%,47.3%,39.5%,-26.4%
CC(C)=CCc1c(OC(=O)c2c(C)cc(O)cc2O)cc(CO)c(CO)c1O,5.1%,11.4%,30.4%,5.95%,8.65%,-54.9%
CCOc1cc2c(cc1O)/C(=N/NS(=O)(=O)c1ccc(C)cc1)C[C@@H]1[C@@H]2CC[C@]2(C)[C@@H](O)CC[C@@H]12,33.9%,26.9%,4.05%,35.4%,14.1%,4.4%
CCOC(=O)COc1cc(-c2ccccc2)nc2cc(F)ccc12,10.5%,7.95%,0.25%,-18.4%,-4.1%,-25.9%
CNc1nc2c(C)ccc3[nH]c(N(C)C)nc3c-2n1,14.2%,-32.8%,11.3%,8.1%,4.65%,-10.9%
OCc1ccccc1OC1OC(CO)C(O)C(O)C1O (stereo unspecified),18.5%,2.6%,16.4%,-0.45%,21.6%,-50.9%
COc1ccc2cc(CN3CCC(C4CCNCC4)CC3)ccc2c1,15.6%,-4.8%,1.55%,14.7%,20.8%,86% (active)
O=C(NC1=NC2C=CC([N+](=O)[O-])=CC2S1)C(=O)Nn1c(=S)[nH]c2ccccc2c1=O (stereo unspecified),6.8%,-14.9%,20.2%,10.8%,20.7%,24.1%
NC(=S)NS(=O)(=O)c1ccc(N)cc1,-24.6%,-38.2%,-6%,4.35%,-16.4%,8.3%
C=C1C(=O)OC2/C=C(\CO)CC/C=C(\CO)CC(OC(=O)C(C)C)C12 (stereo unspecified),-17%,-13.4%,-16%,24.4%,-7%,-41.5%
